Consider 22 compounds from PubChem BioAssay (NCATS).

Molecules are shown by their SMILES. Inconclusive results are not listed. Calls of active or inactive are those of the source. Unless noted, the call rests on the fitted dose curve.

Assay [1] deals with Peroxisome proliferator-activated receptor gamma (Homo sapiens) (UniProt P37231). The experiment in a line: qHTS assay for small molecule agonists of peroxisome proliferator-activated receptor gamma signaling (AID 588536; active means well fitted curve in the direction sought with a large enough effect in the signal ratio, with a control signal flat, not every such curve was filed as active; the % refers to the signal ratio;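 further: 0% = DMSO basal wells and 100% = rosiglitazone at 2 µM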). Summed up: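 Beta-lactamase reporter read-out: CCF4 fluorescence (ex 405, em 460/530 nm) after 2 h at RT. HEK293 GeneBLAzer cells were treated for 16 h at 37 C. Hill fits gave EC50 and efficacy versus 2 uM rosiglitazone (100%) and DMSO (0%).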
Peroxisome proliferator-activated receptor gamma (Homo sapiens), sequence (P37231 whole entry, looked up): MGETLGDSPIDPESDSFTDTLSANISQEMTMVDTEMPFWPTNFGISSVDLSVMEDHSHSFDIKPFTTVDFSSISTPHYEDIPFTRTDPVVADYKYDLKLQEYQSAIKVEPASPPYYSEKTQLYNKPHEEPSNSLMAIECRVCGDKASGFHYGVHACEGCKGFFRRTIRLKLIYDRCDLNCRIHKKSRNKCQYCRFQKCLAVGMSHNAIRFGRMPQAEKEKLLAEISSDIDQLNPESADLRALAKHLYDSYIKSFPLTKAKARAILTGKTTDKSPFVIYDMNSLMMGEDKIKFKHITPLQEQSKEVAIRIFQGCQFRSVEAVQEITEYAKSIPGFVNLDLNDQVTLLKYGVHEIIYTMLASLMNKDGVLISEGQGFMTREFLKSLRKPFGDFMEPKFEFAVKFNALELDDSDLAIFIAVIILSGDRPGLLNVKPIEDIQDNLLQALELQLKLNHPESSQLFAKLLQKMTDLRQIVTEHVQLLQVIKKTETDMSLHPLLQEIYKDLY

Assay [2] shares this target. As to the kind of experiment: qHTS assay for small molecule antagonists of peroxisome proliferator-activated receptor gamma signaling (AID 588537; active means well fitted inhibition curve with a large enough effect in the signal ratio, with a control signal flat, not every such curve was filed as active; the % refers to the signal ratio; further: potency means the concentration at half of the fitted maximal effect). The essentials: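 Read-out: CCF4 fluorescence (ex 405, em 460/530 nm) after 2 h at RT. Cells were HEK293 carrying a UAS-bla reporter and treated 16 h at 37 C with compound plus rosiglitazone (50 nM final). Normalized to rosiglitazone and DMSO.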
(qHTS replaces the single test concentration by a dilution series.)

A short description of assay [3]: qHTS assay for small molecule agonists of retinoid X receptor alpha signaling (AID 588544). The following applies: HEK293T RXRa-UAS-bla, beta-lactamase reporter, 18 h; 530 nm emission.
In assay [4] the target is Glucocorticoid receptor (Homo sapiens) (UniProt P04150). The experiment in a line: qHTS assay for small molecule antagonists of glucocorticoid receptor signaling (AID 588533; active means well fitted inhibition curve with a large enough effect in the signal ratio, with a control signal flat, not every such curve was filed as active; the % refers to the signal ratio; further: on the % scale 0 is the no-effect control and ±100 the full control effect). Summed up:
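Antagonist-mode qHTS: compound titrations added to GRE-bla HeLa cells, then dexamethasone 2 nM final; 18 h, 37 C. CCF4 FRET fluorescence normalized to dexamethasone and DMSO; IC50 from Hill fit.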

Assay [5] is described as follows: qHTS assay for small molecule activators of the nuclear factor-kappa B (NF-kB) signaling pathway (AID 651749; active means well fitted activation curve with a large enough effect in the signal ratio; the % refers to the signal ratio; further: series mostly up to about 77 µM; % of control where 0% means no effect). The conditions noted are these: NF-kB-bla ME-180 cells, beta-lactamase FRET ratio, 16 h; activation: stronger effect = higher value. The essentials:
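NF-kB-bla ME-180 cells, 2,000/well; 23 nL compound or DMSO pinned; 16 hr, 37C/5% CO2; beta-lactamase FRET read-out.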

The target in assay [6] is Glucocorticoid receptor (Homo sapiens) (UniProt P04150). The experiment in a line: qHTS assay for small molecule agonists of glucocorticoid receptor signaling (AID 588532; active means well fitted curve in the direction sought with a large enough effect in the signal ratio, with a control signal flat; the % refers to the signal ratio;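 further: 100% = dexamethasone at 0.1 µM and 0% = DMSO only wells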). The conditions noted are these: HeLa MMTV-bla, beta-lactamase ratio, agonist, 18 h; activation: stronger effect = higher value, percent of dexamethasone control, DMSO zero. The essentials:
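HeLa GRE-bla reporter cells; 18 h compound exposure at 37 C; 2 h CCF4 loading at room temperature; fluorescence at 460 and 530 nm; EC50 by Hill equation.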

Assay [7] has as its target Vitamin D3 receptor (Homo sapiens) (UniProt P11473). As to the kind of experiment: qHTS assay for small molecule antagonists of vitamin D receptor signaling (AID 588541). Further: potency means the concentration at half of the fitted maximal effect. Summed up: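 VDR-UAS-bla HEK293T cells in 2% charcoal-stripped FBS were stimulated with 1-alpha,25-dihydroxyvitamin D3 (3 nM final) plus compound for 16 h at 37 C. The beta-lactamase CCF4 readout was normalized to 50 nM agonist and DMSO, and Hill fits gave IC50.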

Assay [8] in a line: qHTS assay for small molecule activators of the human pregnane X receptor (PXR) signaling pathway (AID 720659; call rule not given here; further: 0% is about no effect).

Glucocorticoid receptor (Homo sapiens), sequence (P04150 whole entry, looked up): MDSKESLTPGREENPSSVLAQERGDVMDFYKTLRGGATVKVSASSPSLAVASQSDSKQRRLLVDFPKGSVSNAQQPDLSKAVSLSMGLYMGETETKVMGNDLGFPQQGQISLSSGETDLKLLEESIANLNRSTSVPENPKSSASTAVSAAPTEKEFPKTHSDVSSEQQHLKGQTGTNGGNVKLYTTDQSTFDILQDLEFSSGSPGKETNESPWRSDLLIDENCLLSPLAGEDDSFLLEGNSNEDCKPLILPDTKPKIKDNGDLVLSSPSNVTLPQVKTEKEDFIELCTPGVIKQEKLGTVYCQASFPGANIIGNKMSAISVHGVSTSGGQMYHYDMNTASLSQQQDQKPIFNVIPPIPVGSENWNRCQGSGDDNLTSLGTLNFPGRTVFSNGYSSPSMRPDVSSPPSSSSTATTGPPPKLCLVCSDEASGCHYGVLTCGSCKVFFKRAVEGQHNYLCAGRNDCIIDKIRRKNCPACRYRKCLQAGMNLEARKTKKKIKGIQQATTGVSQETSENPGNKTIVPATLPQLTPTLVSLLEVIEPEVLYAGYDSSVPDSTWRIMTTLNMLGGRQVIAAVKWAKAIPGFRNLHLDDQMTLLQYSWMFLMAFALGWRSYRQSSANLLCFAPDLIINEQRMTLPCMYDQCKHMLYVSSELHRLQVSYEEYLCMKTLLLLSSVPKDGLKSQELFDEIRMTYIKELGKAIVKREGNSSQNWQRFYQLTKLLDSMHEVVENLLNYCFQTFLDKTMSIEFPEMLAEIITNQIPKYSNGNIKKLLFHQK
Vitamin D3 receptor (Homo sapiens), sequence (P11473 whole entry, looked up): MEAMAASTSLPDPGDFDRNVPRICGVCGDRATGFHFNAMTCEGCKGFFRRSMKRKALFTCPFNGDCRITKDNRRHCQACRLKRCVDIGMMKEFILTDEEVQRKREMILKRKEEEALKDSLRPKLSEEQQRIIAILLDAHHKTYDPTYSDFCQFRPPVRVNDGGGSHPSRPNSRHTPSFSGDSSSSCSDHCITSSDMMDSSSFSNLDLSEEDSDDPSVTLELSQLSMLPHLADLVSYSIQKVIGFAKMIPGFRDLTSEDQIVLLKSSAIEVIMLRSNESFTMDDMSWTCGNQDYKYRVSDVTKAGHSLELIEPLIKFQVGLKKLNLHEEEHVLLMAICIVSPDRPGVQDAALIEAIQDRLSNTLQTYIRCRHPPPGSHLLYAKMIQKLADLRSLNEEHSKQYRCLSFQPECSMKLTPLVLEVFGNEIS

As for `COc1cccc(C(=O)NN(C(=O)c2cc(C)cc(C)c2)C(C)(C)C)c1C`, the Potency entry in assay [1] and in assay [2] was “inactive” each time. For the same compound, the max response in assay [3] is -2.17%.
Regarding `CC1(C)[C@H](C(=O)O[C@H](C#N)c2cccc(Oc3ccccc3)c2)[C@@H]1/C=C(\Cl)C(F)(F)F`, in assay [4], the Potency result was “inactive”. In addition, the max response in assay [3] came out at 9.43%. For the same compound, the activation in assay [5] is -0.133% (inactive).
On to `CCC(CC)Nc1c([N+](=O)[O-])cc(C)c(C)c1[N+](=O)[O-]`, for which the activation in assay [6] was -2.05% (inactive); in assay [5], -1.58% (inactive). Besides, the Potency entry in assay [4], in assay [1], in assay [2] and in assay [7] was “inactive” in each case. For the same compound, the max response in assay [3] was found to be 4.16%.
As for `CCCOCC(=Nc1ccc(Cl)cc1C(F)(F)F)n1ccnc1`, the activation in assay [6] was -3.28% (inactive); in assay [5], -1.47% (inactive). Moreover, the Potency result in assay [4] and in assay [7] was “inactive” in each case. Besides, the max response in assay [3] is -2.58%.
In the case of `C[Si](Cn1cncn1)(c1ccc(F)cc1)c1ccc(F)cc1`, the Potency entry in assay [2] and in assay [7] was “inactive” in each case.
Regarding `CS(=O)(=O)NC(=O)c1cc(Oc2ccc(C(F)(F)F)cc2Cl)ccc1[N+](=O)[O-]`, the Potency entry in assay [1] and in assay [7] was “inactive” each time. Also, the max response in assay [3] is 1.68%. Moreover, in assay [8], the outcome was inactive.
Take `CCNc1nc(NC(C)C)nc(OC)n1`: the activation in assay [6] was -1.69% (inactive). Also, the Potency result in assay [4], in assay [1] and in assay [7] was “inactive” each time. Moreover, the compound was called inactive in assay [8].
`CCCCCCCCCCCC#N`: the Potency entry in assay [4], in assay [1], in assay [2] and in assay [7] was “inactive” throughout. The max response in assay [3] is 7.65%. Further, the outcome in assay [8] was inactive.
In the case of `FC(F)C(F)(F)OCC(Cn1cncn1)c1ccc(Cl)cc1Cl` (centres undefined), the results for the activation in assay [6] and in assay [5] were 3.91% (inactive) and 0.464% (inactive), respectively. Besides, the Potency result in assay [4], in assay [1] and in assay [7] was “inactive” throughout. Further, in assay [3], the max response was 14%.
In the case of `CC(C)COP(=O)(OCC(C)C)OCC(C)C`, the Potency entry in assay [4], in assay [1], in assay [2] and in assay [7] was “inactive” each time. The activation in assay [5] is -3.3% (inactive). Besides, the outcome in assay [8] was inactive.
For `O=[N+]([O-])c1cc(C(F)(F)F)c(Cl)c([N+](=O)[O-])c1Nc1ncc(C(F)(F)F)cc1Cl`, in assay [7], the Potency was 22.4 µM (active). In addition, the outcome in assay [8] was inactive.
`CSc1nnc(C(C)(C)C)c(=O)n1N`: the activation in assay [6] was -5.36% (inactive). Also, the Potency result in assay [4] and in assay [7] was “inactive” each time. Moreover, the max response in assay [3] was -15.9%.
As to `CC(Oc1cccc(Cl)c1)C(=O)O` (centres undefined), the Potency result in assay [4], in assay [1], in assay [2] and in assay [7] was “inactive” in each case. Besides, the max response in assay [3] was -3.83%. The compound was classed as inactive in assay [8].
Regarding `CO/N=C(/C1=NOCCO1)c1ccccc1Oc1ncnc(Oc2ccccc2Cl)c1F`, the figures for the activation in assay [6] and in assay [5] were -11.9% (inactive) and 4.67% (inactive), respectively. In assay [2], the Potency was 25.1 µM (active). Besides, the compound was called inactive in assay [8].
Consider `CN/C(=N/[N+](=O)[O-])NCC1CCOC1` (centres undefined), for which the activation is 0.122% (inactive) in assay [6] and -0.877% (inactive) in assay [5]. The Potency result in assay [7] was “inactive”. Besides, the max response in assay [3] was -9.02%.
Turning to `CN1COCN(Cc2cnc(Cl)s2)/C1=N\[N+](=O)[O-]`, the activation in assay [6] is -3.49% (inactive); in assay [5] it was 0.219% (inactive). For the same compound, the Potency entry in assay [4], in assay [1], in assay [2] and in assay [7] was “inactive” each time. In addition, in assay [3], the max response was -27.5%. Moreover, the compound was called inactive in assay [8].
As to `Nc1nc(N)nc(N)n1`, the Potency entry in assay [1], in assay [2] and in assay [7] was “inactive” throughout. The max response in assay [3] is -6.58%. In assay [5], the activation was -1.8% (inactive). In addition, the outcome in assay [8] was inactive.
`CCOP(=O)(OCC)Oc1cc(C)nc(C(C)C)n1`: the activation in assay [6] was 20.3% (inactive). Further, the Potency result in assay [2] is “inactive”. The call in assay [8] was inactive.
`CCC(C)c1ccc(O)cc1` (centres undefined): the values for the activation in assay [6] and in assay [5] were 2.12% (inactive) and -0.802% (inactive), respectively. The result in assay [8] was inactive.
Regarding `CCCSP(=O)(OCC)Oc1ccc(Br)cc1Cl` (centres undefined), the Potency result in assay [1] and in assay [7] was “inactive” in each case. Further, the max response in assay [3] is 0.651%. Besides, in assay [5], the activation is 0.74% (inactive). The outcome in assay [8] was inactive.
For `CNc1cnn(-c2cccc(C(F)(F)F)c2)c(=O)c1Cl`, the results for the activation in assay [6] and in assay [5] were -4.87% (inactive) and -1.53% (inactive), respectively. In assay [7], the Potency entry was “inactive”.
Take `Cc1ccn2nc(S(=O)(=O)Nc3c(F)cccc3F)nc2n1`: the Potency entry in assay [1], in assay [2] and in assay [7] was “inactive” in each case. Moreover, the outcome in assay [8] was inactive.
